Data published in PubChem BioAssay (EPA / NIEHS).
Records with an inconclusive call do not appear. Calls of active or inactive are those of the source. The calls were made as follows: active = hit-call score of the fitted dose curve at least 0.9, where 1 is the maximum; inconclusive = response in the unintended direction; inactive = score below 0.9.

Experiment: Tanguay_ZF_120hpf_OTIC_legacy: (Legacy) Oregon State University Tanguay Lab 120 Hour Post-fertilization zebrafish Assay for Otic Vesicle Malformation (AID 2283639)
Method: Tanguay_ZF_120hpf_legacy is a whole embryo, multiplexed endpoint assay using zebrafish larvae exposed for 120 hours post fertilization on a 96-well plate.Tanguay_ZF_120hpf_OTIC_legacy is one of one assay component(s) measured or calculated from the Tanguay_ZF_120hpf_legacy assay. It is designed to make measurements of zebrafish development as detected with brightfield microscopy of developing zebrafish embryos.Data from the assay component Tanguay_ZF_120hpf_OTIC_legacy was analyzed into 1 assay endpoints. This assay endpoint, Tanguay_ZF_120hpf_OTIC_legacy, was analyzed in the positive analysis fitting direction relative to DMSO as the negative control and baseline of activity. Using a type of morphology reporter, gain-of-signal activity can be used to understand changes in developmentals as they relate to the whole embryo. To generalize the intended target to other relatable targets, this assay endpoint is annotated to the zebrafish development intended target family, where the subfamily is otic vesicle morphogenesis.
Zebrafish husbandry: Tropical 5D wild-type adult zebrafish were housed in at an approximate density of 1000 per 100 gallon tank at the Sinnhuber Aquatic Research Laboratory, Oregon State University, Corvallis, OR. Each tank was kept at standard laboratory conditions of 28C on a 14-h light/10-h dark photoperiod in fish water consisting of reverse osmosis water supplemented with a commercially available salt (Instant Ocean). Spawning funnels were placed into the tanks the night prior, and embryos were collected and staged. […] Ten microliters of each row of dilution plate 2 was added to 2 exposure plates. The final DMSO concentration used was 0.64% (vol/vol). Thirty-two embryos were also exposed to 5uM trimethyltin chloride (positive control). Plates were sealed to prevent evaporation and foil covered to reduce light exposure and kept in a 28C incubator. Embryos were statically exposed until 120 hpf. At 24 hpf, embryos were assessed for photomotor response using a custom photomotor response analysis tool (PRAT) and for developmental toxicity endpoints (MO24: mortality at 24 hpf, DP: developmental progression, SM: spontaneous movement, and NC: notochord distortion). At 120 hpf, locomotor activity was measured using Viewpoint Zebralab and assessed for 18 endpoints. Zebrafish acquisition and analysis program (ZAAP), a custom program designed to inventory, acquire, and manage zebrafish data, was used to collect developmental endpoints as either present or absent (i.e., binary responses were recorded). If mortality occurred for an embryo (at either 24 or 120 hpf), the non-mortality endpoints were not measured.

Which outcome does the source give for Clc1ccccc1Cl here?
The outcome was “inactive”.

For CC(C)COC(=O)c1ccccc1C(=O)OCC(C)C, which outcome is on record?
Its outcome is “inactive”.

With Nc1ccc(N=Nc2ccccc2)cc1 as the molecule, how does the outcome read?
The outcome was “inactive”.

For O=[N+]([O-])c1ccc(Oc2ccc(Cl)cc2Cl)cc1, which outcome is on record?
Its outcome is “inactive”.

For [As]#[In], which outcome is on record?
The outcome was “inactive”.

Which outcome does the source give for COP(=S)(OC)SCN1C(=O)c2ccccc2C1=O here?
Its outcome is “inactive”.

With N#CC(Br)Br as the molecule, how does the outcome read?
Its outcome is “inactive”.

Which outcome does the source give for Cc1ccc(N=C=O)cc1N=C=O here?
Its outcome is “inactive”.

For CCN(CC)CCO, which outcome is on record?
Its outcome is “inactive”.

Which outcome does the source give for c1ccc(N=Nc2ccccc2)cc1 here?
The outcome was “inactive”.

Which outcome does the source give for CCCCCCCCOC(=O)c1ccc(C(=O)OCCCCCCCC)c(C(=O)OCCCCCCCC)c1 here?
The outcome was “inactive”.

For CCCCCOC(=O)c1ccccc1C(=O)OCCCCC, which outcome is on record?
Its outcome is “inactive”.

Which outcome does the source give for Nc1ccc(Cc2ccc(N)cc2)cc1 here?
The outcome was “inactive”.

Which outcome does the source give for CC(C)(C)OOC(=O)c1ccccc1 here?
Its outcome is “inactive”.

Which outcome does the source give for O=C1CCCO1 here?
The outcome was “inactive”.

With OCCOCCO as the molecule, how does the outcome read?
Its outcome is “inactive”.

With Cc1cc(N=Nc2ccccc2C)ccc1N as the molecule, how does the outcome read?
The outcome was “inactive”.

With CC(C)(C)C(O)(CCc1ccc(Cl)cc1)Cn1cncn1 (stereo not given) as the molecule, how does the outcome read?
Its outcome is “inactive”.

Which outcome does the source give for N#CC(Br)(Br)C(N)=O here?
Its outcome is “inactive”.

Which AC50 does the source give for O=C(Nc1ccccc1)c1ccccc1I here?
The AC50 was 48 µM (active).

Which outcome does the source give for CCCCOC(=O)c1ccccc1C(=O)OCc1ccccc1 here?
The outcome was “inactive”.

Which outcome does the source give for CCCCCCCCn1sccc1=O here?
The outcome was “inactive”.

For Clc1ccc(C(c2ccc(Cl)cc2)C(Cl)Cl)cc1, which outcome is on record?
The outcome was “inactive”.

For CCNS(=O)(=O)C(F)(F)C(F)(F)C(F)(F)C(F)(F)C(F)(F)C(F)(F)C(F)(F)C(F)(F)F, which AC50 is on record?
Its AC50 is 46.9 µM (active).

For C1=Cc2cccc3cccc1c23, which outcome is on record?
The outcome was “inactive”.

Which AC50 does the source give for [Cl-].[Cl-].[Hg+2] here?
The AC50 was 3.86 µM (active).

Which AC50 does the source give for CN(C)c1ccc(C(=O)c2ccc(N(C)C)cc2)cc1 here?
The AC50 was 12.9 µM (active).

For C[N+](C)(C)CC1CO1 (stereo not given), which outcome is on record?
Its outcome is “inactive”.

Which AC50 does the source give for Oc1ccc2ccc3cccc4ccc1c2c34 here?
The AC50 was 11.2 µM (active).

For CC(C)(OOC(C)(C)c1ccccc1)c1ccccc1, which outcome is on record?
The outcome was “inactive”.

Which outcome does the source give for CC(C)N(Cc1ccccc1)C(=O)C(C)(C)C here?
Its outcome is “inactive”.

Which outcome does the source give for Cc1ccc(N)c(N)c1 here?
The outcome was “inactive”.

For ClC1=C(Cl)[C@]2(Cl)[C@H]3[C@H]([C@@H]4C=C[C@H]3C4)[C@@]1(Cl)C2(Cl)Cl, which outcome is on record?
Its outcome is “inactive”.

For CCN(CC)N=O, which outcome is on record?
Its outcome is “inactive”.

For OCCCBr, which outcome is on record?
The outcome was “inactive”.

For Brc1ccc(Oc2ccccc2)cc1, which outcome is on record?
Its outcome is “inactive”.

For CNC(=O)Oc1cccc2c1OC(C)(C)C2, which outcome is on record?
The outcome was “inactive”.

Which outcome does the source give for CN(C)C(=O)Nc1ccc(Cl)cc1 here?
The outcome was “inactive”.

Which outcome does the source give for OCCCl here?
The outcome was “inactive”.

With CCC12COCN1COC2 as the molecule, how does the outcome read?
Its outcome is “inactive”.
